Results on five compounds are retold here after PubChem BioAssay.

Assay [1] in a line: anti-His antibody binders, primary screen, artefact control for SMM control protein annotation, biochemical, small-molecule microarray, 635 nm fluorescence (AID 1128).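 Also: score merges feature fluorescence with signal-to-noise for each printed compound spot.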 Particulars: anti-His Alexa647 antibody binding, higher = more signal.
The subject of assay [2] is Human papillomavirus type 1a E7 protein (residues 1-88). Briefly: HPV1a E7 small-molecule binders, primary screen, biochemical, small-molecule microarray, residues 1-88, 635 nm (AID 1129). To be noted: small-molecule microarray binding, fluorescence 635 nm; higher = more signal.
In assay [3] the target is Focal adhesion kinase 1 (Homo sapiens) (UniProt Q05397). In words: small-molecule microarray binders of FAK, primary screen, biochemical, 635/667 nm fluorescence, BSA, DTT (AID 1130).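 Also: composite of spot emission at 667 nm and signal to noise over triplicate slides.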 Particulars: PTK2 binding, 635 nm fluorescence, higher = more signal.
Focal adhesion kinase 1 (Homo sapiens), sequence (Q05397 whole entry, looked up): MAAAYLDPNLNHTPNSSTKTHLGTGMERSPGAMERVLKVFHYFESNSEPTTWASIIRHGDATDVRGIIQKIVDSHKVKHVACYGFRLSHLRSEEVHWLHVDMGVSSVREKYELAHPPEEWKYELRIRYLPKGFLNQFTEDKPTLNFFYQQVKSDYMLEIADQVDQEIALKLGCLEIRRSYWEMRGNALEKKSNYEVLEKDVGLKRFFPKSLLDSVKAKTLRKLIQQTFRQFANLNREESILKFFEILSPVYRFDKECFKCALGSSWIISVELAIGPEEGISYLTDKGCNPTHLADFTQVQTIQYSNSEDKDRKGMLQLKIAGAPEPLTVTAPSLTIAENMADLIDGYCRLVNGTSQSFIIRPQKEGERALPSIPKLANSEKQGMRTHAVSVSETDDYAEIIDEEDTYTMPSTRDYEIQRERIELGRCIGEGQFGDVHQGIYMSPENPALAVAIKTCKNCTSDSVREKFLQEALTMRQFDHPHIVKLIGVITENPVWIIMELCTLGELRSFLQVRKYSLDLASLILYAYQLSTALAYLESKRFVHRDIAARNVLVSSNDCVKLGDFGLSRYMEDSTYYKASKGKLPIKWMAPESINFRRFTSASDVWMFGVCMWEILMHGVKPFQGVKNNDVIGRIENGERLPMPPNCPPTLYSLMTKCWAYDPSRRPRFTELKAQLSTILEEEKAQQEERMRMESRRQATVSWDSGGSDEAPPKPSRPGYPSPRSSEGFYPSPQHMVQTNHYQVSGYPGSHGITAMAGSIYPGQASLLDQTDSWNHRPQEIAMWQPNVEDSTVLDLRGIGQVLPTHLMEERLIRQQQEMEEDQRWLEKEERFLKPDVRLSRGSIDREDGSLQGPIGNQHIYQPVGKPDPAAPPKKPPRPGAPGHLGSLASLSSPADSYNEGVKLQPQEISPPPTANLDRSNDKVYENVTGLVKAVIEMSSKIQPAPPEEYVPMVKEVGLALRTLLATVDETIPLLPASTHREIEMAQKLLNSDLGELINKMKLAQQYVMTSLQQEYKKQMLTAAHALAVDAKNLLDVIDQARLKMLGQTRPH
In assay [4] the test system is Fibrinogen (Alexa647-labelled). In words: fibrinogen binders on compound microarrays, profiling panel, artefact control for SMM control-protein annotation, biochemical, small-molecule microarray, 635/667 nm fluorescence (AID 1131).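 Also: z-score merges 667 nm fluorescence with per-spot signal-to-noise over triplicate slides.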 Particulars: fibrinogen-A647 binding fluorescence, higher = more signal.
Assay [5] deals with Follistatin (Homo sapiens) (UniProt P19883). In words: follistatin binders on small-molecule microarrays, primary screen, biochemical, small-molecule microarray, 635/667 nm fluorescence (AID 1132). To be noted: FST binding, 635 nm fluorescence, higher = more signal.
Follistatin (Homo sapiens), sequence (P19883 whole entry, looked up): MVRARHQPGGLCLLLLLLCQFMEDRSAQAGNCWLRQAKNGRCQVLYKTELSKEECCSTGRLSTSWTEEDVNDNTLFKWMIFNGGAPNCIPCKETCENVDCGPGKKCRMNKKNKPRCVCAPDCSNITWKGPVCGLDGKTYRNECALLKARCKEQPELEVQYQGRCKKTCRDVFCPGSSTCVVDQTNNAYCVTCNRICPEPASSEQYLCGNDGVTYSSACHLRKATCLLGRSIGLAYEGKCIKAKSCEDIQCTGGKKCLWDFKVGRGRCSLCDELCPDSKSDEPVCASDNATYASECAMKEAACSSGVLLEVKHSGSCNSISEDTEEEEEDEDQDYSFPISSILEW
The target in assay [6] is Fibroblast growth factor 2 (Homo sapiens) (UniProt P09038). In words: FGF2 binders on small-molecule microarrays, primary screen, biochemical, small-molecule microarray, 635/667 nm fluorescence (AID 1133). To be noted: small-molecule microarray binding, FGF2, fluorescence 635/667; higher = more signal.
Fibroblast growth factor 2 (Homo sapiens), sequence (P09038 whole entry, looked up): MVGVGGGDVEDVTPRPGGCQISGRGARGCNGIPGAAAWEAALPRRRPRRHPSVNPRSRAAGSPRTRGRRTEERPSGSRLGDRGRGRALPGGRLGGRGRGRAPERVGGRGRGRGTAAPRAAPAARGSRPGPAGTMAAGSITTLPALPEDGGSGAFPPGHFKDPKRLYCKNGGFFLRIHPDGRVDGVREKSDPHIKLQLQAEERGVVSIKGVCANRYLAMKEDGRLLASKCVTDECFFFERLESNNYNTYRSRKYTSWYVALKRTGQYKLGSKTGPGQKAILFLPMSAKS
Assay [7] in a line: mitochondrial membrane potential change in A549 cells, profiling panel, cell-based, JC-1 fluorescence, basal, 24 h, 100 nL (AID 1138).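 Also: A549 lung adenocarcinoma cells under basal conditions with no added stimulus; test concentration not given here.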 Particulars: higher = more signal.
The test system of the next assay is Lefty1. In words: Lefty1 binders on small-molecule microarrays, primary screen, biochemical, small-molecule microarray, 635/667 nm fluorescence (AID 1139). Particulars: small-molecule microarray binding, fluorescence 635/667; higher = more signal.
Assay [8] relates to wheat germ agglutinin (Triticum aestivum), Alexa647-labelled. Briefly: wheat germ agglutinin binders on compound microarrays, profiling panel, artefact control for SMM control-protein annotation, biochemical, small-molecule microarray, 635/667 nm fluorescence (AID 1140).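 Also: score merges 667 nm feature emission with signal to noise over triplicate slides.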 To be noted: WGA-A647 binding, 635 nm fluorescence, higher = more signal.
The target of assay [9] is Luciferin 4-monooxygenase (Photinus pyralis) (UniProt P08659). Briefly: firefly luciferase enzyme inhibitors, primary screen, biochemical, luminescence, purified enzyme, 2006 set (AID 1141).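 Also: cell-free assay with purified firefly luciferase at 100 ng per well in PBS; test concentration not given here.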 Particulars: SteadyGlo luminescence, 30 min, higher = more signal, called active from +8 up or from −8 down.
Luciferin 4-monooxygenase (Photinus pyralis), sequence (P08659 whole entry, looked up): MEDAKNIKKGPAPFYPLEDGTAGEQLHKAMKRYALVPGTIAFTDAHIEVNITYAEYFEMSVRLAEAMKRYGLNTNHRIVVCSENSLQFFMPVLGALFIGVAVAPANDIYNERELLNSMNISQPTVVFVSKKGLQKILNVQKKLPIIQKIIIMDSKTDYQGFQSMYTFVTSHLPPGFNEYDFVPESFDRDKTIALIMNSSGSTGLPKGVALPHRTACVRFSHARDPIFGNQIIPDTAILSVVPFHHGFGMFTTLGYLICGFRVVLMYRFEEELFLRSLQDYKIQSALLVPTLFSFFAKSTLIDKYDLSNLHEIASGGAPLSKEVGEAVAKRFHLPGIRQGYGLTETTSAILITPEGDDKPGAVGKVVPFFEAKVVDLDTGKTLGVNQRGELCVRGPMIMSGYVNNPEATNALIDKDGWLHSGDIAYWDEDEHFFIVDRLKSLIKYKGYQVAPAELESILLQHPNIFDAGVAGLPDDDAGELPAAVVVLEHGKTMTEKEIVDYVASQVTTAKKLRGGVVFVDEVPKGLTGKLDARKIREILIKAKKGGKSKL
Assay [10] deals with Wnt5a (protein binding on small-molecule microarray). In words: Wnt5a binders on small-molecule microarray, primary screen, biophysical, 635/667 nm fluorescence (AID 1142).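 Also: fluorescence read at 667 nm with signal to noise per printed feature.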 To be noted: 635 nm fluorescence, higher = more signal.
Assay [11] can be described thus: cell viability in Huh7 cells, primary screen, cytotoxicity control for HCV replication inhibitor project, CellTiter-Glo luminescence, basal, 48 h (AID 1143).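 Also: Huh7 hepatoma cells carrying a hepatitis C replication reporter with no stimulus; test concentration not given here.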 To be noted: Huh7 HCV replicon, higher = more signal, called active from +8 up or from −8 down.
Assay [12] in a line: P. aeruginosa biofilm formation inhibitors, primary screen, PAO1 strain, BacTiter-Glo luminescence, LB-PBS (AID 1144). To be noted: 12 h, higher = more signal.
Assay [13] is described as follows: CREB reporter modulators without forskolin, primary screen, cell-based, PC12, CRE-LacZ reporter, unstimulated (AID 1145). Particulars: no forskolin, luminescence, 4.5 h, higher = more signal, called active from +8 up or from −8 down.
The nature of assay [14]: CREB reporter modulators under forskolin, primary screen, cell-based, PC12, CRE-LacZ reporter, forskolin-stimulated (AID 1146).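 Also: PC12 cells with 6xCRE LacZ reporter stimulated by forskolin 10 µM; beta-galactosidase reporter signal reflecting CREB driven transcription.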 Particulars: luminescence, 4.5 h, higher = more signal, called active from +8 up or from −8 down.
Assay [15] has as its target Streptavidin (Streptomyces avidinii) (UniProt P22629). Briefly: streptavidin binders on small-molecule microarray, primary screen, artefact control for SMM compound annotation, biophysical, 635/667 nm fluorescence (AID 1147).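 Also: signal reflects streptavidin binding to arrayed compounds as a control protein.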 Particulars: streptavidin binding, higher = more signal.
The nature of assay [16]: small-molecule binders of probe aInhba, primary screen, biochemical, small-molecule microarray, 635/667 nm fluorescence (AID 1148).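 Also: score merges 667nm spot fluorescence with signal-to-noise for antibody binding to printed compounds.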 Particulars: higher = more signal.
For assay [17], the target named is Torsin-1A (Homo sapiens) (UniProt O14656). Briefly: torsin A binders from cell lysate, primary screen, small-molecule microarray, wild-type, 635/667 nm (AID 1149). Particulars: COS7 hTOR1A-WT lysate, 635 nm fluorescence, higher = more signal.
Torsin-1A (Homo sapiens), sequence (O14656 whole entry, looked up): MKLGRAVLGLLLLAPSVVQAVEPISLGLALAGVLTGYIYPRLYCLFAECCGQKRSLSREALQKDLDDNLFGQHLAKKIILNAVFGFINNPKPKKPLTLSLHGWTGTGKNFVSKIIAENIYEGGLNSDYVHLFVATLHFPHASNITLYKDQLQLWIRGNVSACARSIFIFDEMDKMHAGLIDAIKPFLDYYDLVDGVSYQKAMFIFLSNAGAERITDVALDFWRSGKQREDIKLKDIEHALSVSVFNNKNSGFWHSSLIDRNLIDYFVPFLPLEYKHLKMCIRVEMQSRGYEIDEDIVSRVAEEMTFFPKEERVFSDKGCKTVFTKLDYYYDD
Assay [18] shares this target. Briefly: small-molecule binders of mutant TOR1A in lysate, primary screen, cell lysate, small-molecule microarray, COS7 lysate, 635/667 nm fluorescence (AID 1150).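 Also: score pools 667 nm emission and signal to noise measuring lysate protein binding.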 To be noted: COS7 hTOR1A mutant lysate, 635 nm fluorescence, higher = more signal.
Assay [19] deals with Sonic hedgehog protein (Shh). In words: small-molecule binders of Shh protein, primary screen, biochemical, small-molecule microarray, 635/667 nm fluorescence (AID 1151).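 Also: Shh protein binding to compounds spotted on small-molecule microarray slides; score combines spot fluorescence intensity with signal-to-noise across triplicate slides.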 Particulars: small-molecule microarray binding, 635 nm fluorescence; higher = more signal.

Activity calls are given as the source filed them. Unless noted, no rule for the calls is given here.

Streptavidin (Streptomyces avidinii), sequence (P22629 whole entry, looked up): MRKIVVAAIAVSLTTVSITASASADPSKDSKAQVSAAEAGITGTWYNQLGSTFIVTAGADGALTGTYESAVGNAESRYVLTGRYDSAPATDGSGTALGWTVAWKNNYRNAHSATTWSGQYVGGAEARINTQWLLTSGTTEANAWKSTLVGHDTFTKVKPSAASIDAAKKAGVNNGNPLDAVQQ

Regarding `CO[C@H]1O[C@H](CO)[C@@H](OC(=O)Nc2cccc(F)c2)[C@H](OC(=O)Nc2ccccc2-c2ccccc2)[C@@H]1OC(=O)Nc1ccccc1-c1ccccc1`, the composite z-score in [1] is 1.61; in [2] it was 1.25; in assay [3], 0.797; in [4] it was 1; in assay [5], 1.09; in assay [6], 0.205. Moreover, the composite z-score with Lefty1 stood at 0.102; in [8], 1.11; in assay [10], 0.21; in [15], 1.88; in assay [16], 0.212; in the assay with Torsin-1A (Homo sapiens) [17], 0.838. The values for the composite z-score (with Torsin-1A (Homo sapiens) [18]; in assay [19]) were 0.886 and 0.667, respectively. For the same compound, the z-score in assay [7] was -1.16; in assay [9], 0.923 (inactive); in assay [11], -5.49 (inactive); in assay [12] it was -0.579 (inactive); in assay [13], 0.306 (inactive); in assay [14] it was 0.0811 (inactive).

As for `COCCn1c(C(=O)N(C)C)cc2c1C[C@H]1CN(C(=O)c3ccccc3)[C@@](Cc3ccc(F)cc3)(C(=O)OC)[C@@H]21`, the composite z-score in assay [1] was 2.3; in assay [2], 1.1; in assay [3], 0.169; in assay [4], 0.485; in [5], 0.134; in assay [6] it was -0.158. The composite z-score in the assay on Lefty1 was -0.0481; in [8], 1.11; in assay [10], 0.304; in assay [15], 0.45; in assay [16], -0.12; with Torsin-1A (Homo sapiens) [17] it was 0.249. Also, the composite z-score in the assay with Torsin-1A (Homo sapiens) [18] was 0.0952; in assay [19], -0.0212. Also, the z-score in [7] is 0.33; in [9], -0.663 (inactive); in [11] it was -0.394 (inactive); in [12], -0.191 (inactive); in [13] it was -0.947 (inactive); in assay [14], -0.578 (inactive).

Turning to `CN1C(=O)C2C=CC(C(O)c3ccccc3)N(NC(=O)OC(C)(C)C)C2C1=O` (stereo not given), the composite z-score in [1] was 0.884; in assay [2], 1.12; in assay [3], 0.164; in assay [4] it was 0.513; in [5], -0.0714; in [6], -0.27. The composite z-score with Lefty1 was -0.525; in [8] it was 1.05; in assay [10], 0.126; in assay [15], 0.134; in assay [16], -0.128; in the assay with Torsin-1A (Homo sapiens) [17] it was -0.365. The composite z-score is 0.0838 in the assay with Torsin-1A (Homo sapiens) [18] and -0.582 in [19]. The z-score in [7] was -0.165; in assay [9], 0.22 (inactive); in assay [11], 0.413 (inactive); in assay [12] it was 0.316 (inactive); in assay [13], 0.443 (inactive); in [14] it was 0.955 (inactive).

With `CCCC[C@H]1C[C@@H]1[C@@H]1N(P(=O)(c2ccccc2)c2ccccc2)[C@](CO)(c2ccccc2)CC12CC2`, the composite z-score in [1] was 0.108; in assay [2] it was 1.12; in assay [3], 0.737; in [4], 0.936; in assay [5], 0.156; in assay [6] it was -1.11. For the same compound, the composite z-score is -0.519 in the assay on Lefty1; 0.434 in [8]; 0.326 in assay [10]; 1.15 in assay [15]; 0.0403 in assay [16]; -0.57 in the assay with Torsin-1A (Homo sapiens) [17]. Moreover, the composite z-score is 0.515 with Torsin-1A (Homo sapiens) [18] and -1.36 in [19]. Besides, the z-score in assay [7] was -1.75; in [9], 2.75 (inactive); in assay [11] it was -3.16 (inactive); in assay [12] it was 0.76 (inactive); in [13] it was -0.561 (inactive); in assay [14], -1.24 (inactive).

As for `Cc1ccc(S[C@]2(C(=O)NCC(C)C)CC(=O)N(Cc3ccccc3)[C@@H]2c2ccc(CO)cc2)cc1`, the composite z-score in assay [1] was -0.549; in [2], -0.467; in assay [3], -0.0956; in assay [4], -1.2; in assay [5] it was -0.795; in [6] it was -0.42. Moreover, the composite z-score with Lefty1 is -1.4; in assay [8] it was -0.282; in assay [10] it was -0.405; in assay [15], -0.987; in assay [16], -0.152; in the assay with Torsin-1A (Homo sapiens) [17], -0.258. In addition, the composite z-score with Torsin-1A (Homo sapiens) [18] was -0.293; in assay [19] it was -1.45. Also, the z-score in assay [7] is -0.254; in [9], -0.766 (inactive); in [11], -1.13 (inactive); in assay [12] it was 0.459 (inactive); in [13], -0.179 (inactive); in assay [14], 0.98 (inactive).
